Laboratory results published in PubChem BioAssay (EPA / NIEHS).
Activity calls are given as the source filed them. How the source made its calls: active means hit-call score of the fitted dose curve at least 0.9, where 1 is the maximum; inactive means score below 0.9.

Legend:
[1] = molecular target: Bile acid receptor (Homo sapiens) (UniProt Q96RI1); assay: ATG_IR1_CIS: Attagene CIS-FACTORIAL HepG2 Assay for human Nuclear Receptor Subfamily 1 Group H Member 4 (NR1H4), IR1 submotif (AID 2282946); conditions: IR1 reporter transcription, actives raise or lower the signal
Chain of Bile acid receptor (Homo sapiens) (Q96RI1 whole entry, looked up): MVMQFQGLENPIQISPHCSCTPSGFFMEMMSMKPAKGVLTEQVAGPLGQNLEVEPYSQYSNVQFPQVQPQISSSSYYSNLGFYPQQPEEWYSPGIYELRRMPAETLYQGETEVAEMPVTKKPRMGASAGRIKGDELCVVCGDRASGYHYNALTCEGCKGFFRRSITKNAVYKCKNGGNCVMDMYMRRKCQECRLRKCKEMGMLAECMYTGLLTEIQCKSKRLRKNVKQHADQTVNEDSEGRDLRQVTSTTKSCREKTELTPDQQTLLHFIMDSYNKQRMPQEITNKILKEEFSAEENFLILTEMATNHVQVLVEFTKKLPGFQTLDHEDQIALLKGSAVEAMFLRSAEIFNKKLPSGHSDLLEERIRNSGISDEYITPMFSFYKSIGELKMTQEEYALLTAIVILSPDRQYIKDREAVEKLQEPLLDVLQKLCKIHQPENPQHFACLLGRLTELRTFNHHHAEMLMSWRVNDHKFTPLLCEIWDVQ
In short: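 Transient MRTU transfection, HepG2; 24 h dosing; RNA → RT-PCR → 6-FAM primer extension → HpaI digest → capillary electrophoresis fluorescence. Gain/loss of signal fitted relative to DMSO.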

[2] = ATG_GRE_CIS: Attagene CIS-FACTORIAL HepG2 Assay for human Glucocorticoid Response Elements (GRE) (AID 2282947); conditions: HepG2 GRE cis-reporter, Attagene multiplex mRNA; actives raise or lower the signal
In short: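 HepG2 cells transiently transfected with multiple cis-promoter reporter units measure endogenous TF activity; 24 h compound exposure. Reporter mRNA quantified by RT-PCR, FAM labelling, HpaI digestion and capillary electrophoresis; bidirectional fit vs DMSO baseline.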

[3] = ATG_ISRE_CIS: Attagene CIS-FACTORIAL HepG2 Assay for human Interferon Regulatory Factor 1 (IRF1) binding to an Interferon-Stimulated Response Element (ISRE) (AID 2282948); conditions: HepG2 ISRE cis-reporter (Attagene), mRNA transcription readout; actives raise or lower the signal
In short: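 Quantitation relies on labelled RT-PCR fragments separated by capillary electrophoresis. Human HepG2 cells bearing cis-promoter reporter constructs were treated 24 h; DMSO served as baseline for bidirectional fitting.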

[4] = ATG_M_32_CIS: Attagene CIS-FACTORIAL HepG2 Assay for M32 Transcription Factor (Internal Marker) (AID 2282949); conditions: HepG2 Attagene cis-factorial M32 reporter, mRNA; actives raise or lower the signal;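 further: background control marker of the multiplexed CIS panel rather than a real target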
In short: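 Following 24 h chemical exposure of HepG2 cells transiently expressing cis-promoter reporter constructs, reporter transcript levels were determined by RT-PCR with fluorescent labelling and capillary electrophoresis, then fitted bidirectionally against DMSO.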

[5] = ATG_M_06_CIS: Attagene CIS-FACTORIAL HepG2 Assay for M06 Transcription Factor (Internal Marker) (AID 2282950); conditions: HepG2 Attagene CIS-FACTORIAL M06 internal marker reporter; actives raise or lower the signal
In short: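 Fluorescence-labelled RT-PCR products from cis-promoter reporter units, cut with HpaI and resolved by capillary electrophoresis, give the signal. Cells are human HepG2, dosed for 24 h. Serves as background control, fitted relative to DMSO.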

[6] = molecular target: Hepatocyte nuclear factor 6 (Homo sapiens) (UniProt Q9UBC0); assay: ATG_HNF6_CIS: Attagene CIS-FACTORIAL HepG2 Assay for human Hepatocyte Nuclear Factor 6 (HNF6) (AID 2282952); conditions: HepG2 Attagene cis-factorial HNF6 reporter transcription; actives raise or lower the signal
Chain of Hepatocyte nuclear factor 6 (Homo sapiens) (Q9UBC0 whole entry, looked up): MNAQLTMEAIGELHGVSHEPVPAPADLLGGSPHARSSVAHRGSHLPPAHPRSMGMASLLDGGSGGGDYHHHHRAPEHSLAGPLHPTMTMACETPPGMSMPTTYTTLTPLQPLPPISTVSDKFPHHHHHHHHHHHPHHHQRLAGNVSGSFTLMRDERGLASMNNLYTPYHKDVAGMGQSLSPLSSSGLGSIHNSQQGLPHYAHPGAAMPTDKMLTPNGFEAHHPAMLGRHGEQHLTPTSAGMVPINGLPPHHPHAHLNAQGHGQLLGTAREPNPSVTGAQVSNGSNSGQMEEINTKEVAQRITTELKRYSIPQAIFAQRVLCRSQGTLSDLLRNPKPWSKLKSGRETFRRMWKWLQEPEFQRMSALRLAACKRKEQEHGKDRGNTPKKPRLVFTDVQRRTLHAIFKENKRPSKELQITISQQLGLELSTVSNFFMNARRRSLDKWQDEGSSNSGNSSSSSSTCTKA
In short: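 HepG2, transient MRTU transfection (cis promoters); 24 h chemical exposure; total RNA → oligo(dT) RT → PCR → 6-FAM labelling → HpaI cut → CE; bidirectional fit vs DMSO.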

[7] = molecular target: Heat shock factor protein 1 (Homo sapiens) (UniProt Q00613); assay: ATG_HSE_CIS: Attagene CIS-FACTORIAL HepG2 Assay for human Heat Shock Transcription Factor 1 (HSE) (AID 2282953); conditions: HepG2 HSE cis-reporter, Attagene RNA transcription; actives raise or lower the signal
Chain of Heat shock factor protein 1 (Homo sapiens) (Q00613 whole entry, looked up): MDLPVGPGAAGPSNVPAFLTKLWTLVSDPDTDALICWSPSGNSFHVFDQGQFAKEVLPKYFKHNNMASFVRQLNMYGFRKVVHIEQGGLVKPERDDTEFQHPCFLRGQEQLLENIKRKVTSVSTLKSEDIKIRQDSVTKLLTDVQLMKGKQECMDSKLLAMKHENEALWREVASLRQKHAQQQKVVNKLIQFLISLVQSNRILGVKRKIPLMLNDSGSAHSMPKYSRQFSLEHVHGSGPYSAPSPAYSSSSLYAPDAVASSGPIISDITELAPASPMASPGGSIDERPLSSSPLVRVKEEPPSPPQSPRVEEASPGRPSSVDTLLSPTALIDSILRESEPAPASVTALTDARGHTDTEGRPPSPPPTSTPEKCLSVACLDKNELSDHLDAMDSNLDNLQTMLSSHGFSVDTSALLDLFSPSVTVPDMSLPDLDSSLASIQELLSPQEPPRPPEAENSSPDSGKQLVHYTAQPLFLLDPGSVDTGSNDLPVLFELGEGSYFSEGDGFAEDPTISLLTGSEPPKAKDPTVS
In short: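 After a 24 h incubation with test chemical, transfected HepG2 cells were harvested for RNA; reporter transcripts were measured by RT-PCR and capillary electrophoresis. Values reflect gain or loss of signal relative to DMSO.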

[8] = ATG_MRE_CIS: Attagene CIS-FACTORIAL HepG2 Assay for human Metal Responsive Element (MRE) (AID 2282954); conditions: HepG2 MRE cis-reporter transcription, Attagene multiplex; actives raise or lower the signal
In short: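 HepG2 cells transiently transfected with multiple cis-element reporter units measure endogenous MTF1-driven transcription. After 24 h compound exposure, reporter mRNA is quantified by RT-PCR with 6-FAM labelling, HpaI digestion and capillary electrophoresis; bidirectional fits versus DMSO.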

[9] = molecular target: Hypoxia-inducible factor 1-alpha (Homo sapiens) (UniProt Q16665); assay: ATG_HIF1a_CIS: Attagene CIS-FACTORIAL HepG2 Assay for human Hypoxia Inducible Factor 1 (HIF1A) (AID 2282951); conditions: HepG2 Attagene cis-factorial HIF1a reporter transcription; actives raise or lower the signal
Chain of Hypoxia-inducible factor 1-alpha (Homo sapiens) (Q16665 whole entry, looked up): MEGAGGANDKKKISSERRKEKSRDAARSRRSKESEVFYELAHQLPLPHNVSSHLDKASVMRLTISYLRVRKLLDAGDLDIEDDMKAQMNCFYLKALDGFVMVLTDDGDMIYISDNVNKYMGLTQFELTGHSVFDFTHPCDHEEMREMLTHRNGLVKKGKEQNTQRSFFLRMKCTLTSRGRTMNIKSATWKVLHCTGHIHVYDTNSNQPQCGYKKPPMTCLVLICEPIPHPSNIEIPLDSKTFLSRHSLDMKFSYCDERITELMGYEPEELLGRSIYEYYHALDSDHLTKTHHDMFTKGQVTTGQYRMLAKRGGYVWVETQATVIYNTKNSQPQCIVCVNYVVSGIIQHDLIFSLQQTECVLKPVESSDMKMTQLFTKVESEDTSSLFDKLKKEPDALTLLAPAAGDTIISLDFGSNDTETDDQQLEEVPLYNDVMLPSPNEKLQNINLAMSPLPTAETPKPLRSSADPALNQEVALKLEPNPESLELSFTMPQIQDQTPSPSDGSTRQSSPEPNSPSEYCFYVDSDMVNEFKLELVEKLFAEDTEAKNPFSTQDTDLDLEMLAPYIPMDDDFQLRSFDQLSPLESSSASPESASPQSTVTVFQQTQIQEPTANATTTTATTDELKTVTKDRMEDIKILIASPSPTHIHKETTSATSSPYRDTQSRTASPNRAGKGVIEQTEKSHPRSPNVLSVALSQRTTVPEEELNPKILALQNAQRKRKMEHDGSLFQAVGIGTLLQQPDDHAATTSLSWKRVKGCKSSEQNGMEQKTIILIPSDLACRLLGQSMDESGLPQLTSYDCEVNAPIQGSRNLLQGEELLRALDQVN
In short: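 Measures endogenous transcription-factor activity through cis-regulated reporter mRNA in HepG2. Cells dosed 24 h; transcripts quantified by RT-PCR with 6-FAM-labelled products separated by capillary electrophoresis; DMSO serves as negative control.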

[10] = ATG_PBREM_CIS: Attagene CIS-FACTORIAL HepG2 Assay for human Phenobarbital-responsive Enhancer Module (PBREM) (AID 2282955); conditions: HepG2 PBREM cis-reporter, Attagene multiplexed transcription; actives raise or lower the signal
In short: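 Fluorescence of labelled reporter cDNA fragments, resolved by capillary electrophoresis, gives mRNA induction in transfected HepG2 cells treated for 24 h; DMSO serves as negative control and baseline.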

Measured: AC50

O=P(O)(O)Oc1ccccc1
not listed: [9] | [10]
inactive: all other assays above

CC1=NN(c2cc(S(=O)(=O)O)ccc2Cl)C(=O)C1N=Nc1ccccc1 (stereo unspecified)
not listed: [7]
inactive: all other assays above

O=C(O)c1cc(Cl)cc([N+](=O)[O-])c1Cl
inactive: all assays above

CCCCNc1ccc(NCCCC)c2c1C(=O)c1ccccc1C2=O
not listed: [9] | [10]
inactive: all other assays above

CC(C)(C)c1ccc(-c2ccc(C(C)(C)C)cc2)cc1
not listed: [7]
inactive: all other assays above

CC=CC(F)(F)C(F)(F)C(F)(F)F
inactive: all assays above

O=C(O)CC(C(=O)O)C(CC(=O)O)C(=O)O (stereo unspecified)
inactive: all assays above

CC=CCO
inactive: all assays above

C#CC1(O)CC[C@H]2[C@@H]3CCC4=CCCC[C@@H]4[C@H]3CC[C@@]21C (stereo partly specified)
inactive: [2] | [3] | [4] | [7] | [8]
active: [1] 0.849 µM | [6] 55.3 µM

COC(=O)c1sccc1S(N)(=O)=O
inactive: all assays above

CC(C)C(=O)C(C)C
active: [7] 68.7 µM
not listed: [6]
inactive: all other assays above

O=Nc1ccc(O)cc1
inactive: all assays above

CCCCCCCCO[C@@H]1O[C@H](CO)[C@@H](O)[C@H](O)[C@H]1O
not listed: [9] | [10]
inactive: all other assays above

OC1OCCOC1O (stereo unspecified)
not listed: [6]
inactive: all other assays above

NC(=O)N=NC(N)=O
not listed: [7]
inactive: all other assays above

CCOc1nc(F)cc2nc(S(=O)(=O)Nc3c(Cl)cccc3C(=O)OC)nn12
not listed: [9]
inactive: all other assays above

Cc1cnc(NC(=O)C2=C(O)c3ccccc3S(=O)(=O)N2C)s1
not listed: [9] | [10]
inactive: all other assays above

C=CC(=O)OCC(Br)CBr (stereo unspecified)
active: [1] 65.3 µM | [3] 100 µM | [7] 155 µM
not listed: [9] | [10]
inactive: all other assays above

Cc1oncc1C(=O)Nc1ccc(C(F)(F)F)cc1
active: [10] 143 µM
not listed: [9]
inactive: all other assays above

O=[N+]([O-])C1(Br)COCOC1
active: [3] 52.5 µM | [7] 58.8 µM
inactive: all other assays above

Cc1ccc(OC(=O)CC(C)C)cc1
not listed: [5]
inactive: all other assays above

FC(F)=C(F)OC(F)(F)C(F)(F)C(F)(F)F
inactive: all assays above

Cn1c(=O)[nH]c2ncn(C)c2c1=O
not listed: [9] | [10]
inactive: all other assays above

CCOC(=O)NNc1nncc2ccccc12
inactive: all assays above

C=C[C@](C)(O)CC[C@@H]1[C@@]2(C)CCCC(C)(C)[C@@H]2CC[C@@]1(C)O
inactive: all assays above

CC(C)(C)C(=O)C=Cc1ccc(Cl)cc1
inactive: [2] | [10]
active: [1] 10 µM | [3] 24.9 µM | [4] 132 µM | [5] 148 µM | [9] 26.3 µM | [6] 23.6 µM | [7] 34.3 µM | [8] 34 µM

CCCCCCCC/C=C\CCCCCCCC(=O)O
active: [1] 32 µM
not listed: [7] | [10]
inactive: all other assays above

CC(=O)[C@@]1(O)CC[C@H]2[C@@H]3C[C@H](C)C4=CC(=O)C=C[C@]4(C)[C@@]3(F)[C@@H](O)C[C@@]21C
active: [2] 0.0821 µM
inactive: all other assays above

O=S(=O)(O)c1ccccc1C=Cc1ccc(-c2ccc(C=Cc3ccccc3S(=O)(=O)O)cc2)cc1
not listed: [6] | [7]
inactive: all other assays above

CCCC(C)CCC(C)=O (stereo unspecified)
not listed: [5]
inactive: all other assays above

Cc1cccc(N(C)C(=S)Oc2ccc3ccccc3c2)c1
active: [8] 1.89 µM | [10] 2.06 µM
not listed: [9]
inactive: all other assays above

CCCCCCCCc1ccc(Nc2ccc(CCCCCCCC)cc2)cc1
inactive: all assays above

CC(=O)[C@H]1[C@H](C#N)C[C@H]2[C@@H]3CC=C4C[C@@H](O)CC[C@]4(C)[C@H]3CC[C@@]21C
not listed: [9] | [10]
inactive: all other assays above

NC(=O)C1CO1 (stereo unspecified)
not listed: [2] | [10]
inactive: all other assays above

O=C1CCCCCCCCCCCCCCCO1
active: [9] 122 µM | [7] 160 µM | [8] 180 µM
not listed: [3]
inactive: all other assays above
